# Screening data as filed in PubChem.
# KB-3-1 cytotox: kills parental KB-3-1 adenocarcinoma cells; KB-3-1 viability, CellTiter-Glo ATP luminescence, 72 h; Potency, µM (highest dose often 46.1 µM), most hits filed as cytotoxic; 1.4% of 400,000 active; AID 1347075; further: nearly all actives have a fitted effect of over 60% in size
#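 Using CellTiter-Glo luminescence, growth of non-resistant KB-3-1 adenocarcinoma cells is assessed 72 h after pin-tool compound addition at 37 °C. Normalized responses across the concentration series yield fitted curves.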
# DT40 TDP1 CPT: DT40-hTDP1 cell growth loss with CPT; chicken DT40 Tdp1-/-;hTDP1 cells + 20 nM CPT, ATP luminescence, 48 h; Potency, µM (top dose mostly 46.2 µM), hits mostly inhibitors; 12% of 420,000 active; further: nearly all actives have a fitted effect of over 55% in size
#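 Chicken DT40 Tdp1-/- cells stably complemented with human TDP1 were seeded at 400 cells/well in medium containing 20 nM camptothecin, exposed to pin-transferred compounds, and grown at 37 °C for at least 48 hr. Viability was read as ATP luminescence.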
# KB-V1 cytotox: KB-V1 MDR subline cytotoxicity; 3.4% of 400,000 active; KB-V1 MDR cells viability, CellTiter-Glo, 72 h; Potency, µM (doses to about 46.1 µM), hits mostly cytotoxic; further: nearly all actives have a fitted effect of over 60% in size
#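 Drug-selected KB-V1 cells, grown in DMEM lacking phenol red with 10% FBS, receive compound titrations; after three days at 37 degrees C, surviving cell ATP is quantified by CellTiter-Glo luminescence and responses normalized and curve-fitted.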
# DT40 TDP1 no CPT: qHTS for Inhibitors of human tyrosyl-DNA phosphodiesterase 1 (TDP1): qHTS in cells in absence of CPT; DT40 Tdp1-/- hTDP1 cells, no CPT, ATP luminescence, 48 h; Potency, µM (top dose mostly 46.2 µM), most hits filed as inhibitors; 15% of 420,000 active; further: nearly all actives have a fitted effect of over 55% in size
#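 Cells were dispensed at 400 per well, compounds added by pin tool, plates incubated ≥48 hr at 37 °C, then CellTiter-Glo added for 30 min at room temperature before luminescence reading. Line: DT40 Tdp1-/- complemented with hTDP1; camptothecin omitted.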
# HT1080-NT tox: kills 2HG-producing HT-1080-NT fibrosarcoma cells. HT-1080-NT fibrosarcoma viability, CellTiter-Glo ATP luminescence, 48 h. Potency, µM (titrated, usually from 46.1 µM), usual class: cytotoxic. 1.6% of 360,000 active. AID 686970;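 further: NT is the 2HG producing partner of a matched IDH1 knockdown line; nearly all actives have a fitted effect of over 55% in size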
#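 Compounds were tested in concentration-response format on HT-1080-NT cells for 48 hours at 37 degrees C. Cell viability came from CellTiter-Glo luminescence; curves were classified by r2, response magnitude and activity.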
# HT1080 IDH1KD tx: HT-1080 IDH1 knockdown cell toxicity (counter line); HT-1080 IDH1 knockdown viability, ATP luminescence, 48 h; Potency, µM (highest dose often 46.1 µM), actives largely listed as cytotoxic; 2% of 360,000 active
#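 IDH1KD HT-1080 cells, 750/well, RPMI + 5% FBS; compound pinned after 2 h settling; 48 h, 37 °C; CellTiter-Glo luminescence; % activity normalised to DMSO and no-cell wells; curves fitted, classed by r2 and efficacy.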
# Numbers stand for hits; 0 = inactive; ? = inconclusive; - = no result shown; ! = not confirmed by another sample; [ ] = dose if it differs, or a comment. The list is not random: actives were taken first. Their share in the collection is about 19%. The call rests on the fitted dose curve; in most records, active means well fitted curve in the direction sought with a large enough effect; inconclusive means small, poorly fitted or top-dose-only effect, or another doubt; inactive means no such curve, though single readings can be large; an effect the other way counts as inactive or inconclusive.
SMILES,KB-3-1 cytotox,DT40 TDP1 CPT,KB-V1 cytotox,DT40 TDP1 no CPT,HT1080-NT tox,HT1080 IDH1KD tx
O=C(COC(=O)COc1ccccc1)Nc1ccc(Br)cc1Br,0,0,?,0,0,0
O=C(N/N=C/c1ccc[nH]1)c1ccccc1O,?,0,5.17µM,0,0,0
COc1cc2nc(N3CCCC(O)C3)c(CNCc3ccccc3F)cc2c(OC)c1OC (stereo not given),-,0[9.04 µM],-,0,-,-
CCS(=O)(=O)Nc1ccc(C2=NN(C(=S)Nc3ccccc3)C(c3ccco3)C2)cc1 (stereo not given),0,16µM,13µM,16µM,0,?
CN(C(=O)CSc1nncc2ccccc12)c1ccccc1,0,0,0,0,0,0
Cc1ccc(NC(=O)/C=C/c2ccc([N+](=O)[O-])s2)c(C)c1,?,2.59µM,0,3.66µM,2.59µM,2.31µM
O=C(NCCCN1CCN(Cc2ccccc2)CC1)c1nnc(Cc2c(F)cccc2Cl)o1,0,0,?,0,0,0
COc1ccc(OCC(=O)Nc2cccc(-c3nc4ccccc4o3)c2)cc1,0,0,0,0,0,0
O=C1CC(c2ccco2)Cc2nc(Nc3ccc(F)cc3)ncc21 (stereo not given),0,?,?,23µM,0,0
CCCCCCCCCC(=O)N[C@H](CN1CCOCC1)[C@H](O)c1ccccc1,0,?,?,23µM!,16µM,?
CCOc1cc(-c2nc(-c3ccc(OC)cc3)no2)cc(OCC)c1OCC,0,0,0,0,0,0
COC(=O)c1ccc(NC(=O)CN(c2cccc(C(F)(F)F)c2)S(C)(=O)=O)cc1,0,23.1µM,0,4.61µM,-,-
CCc1ccc(NC(=O)C2C3CCC(O3)C2C(=O)O)cc1 (stereo not given),?,0,0,0,0,0
Cc1cc(C)c(NC(=O)CN(C)S(=O)(=O)c2ccc3c(c2)n(C)c(=O)c(=O)n3C)c(C)c1,0,?,0,0,0,0
CCCCN(C(=O)/C=C/c1ccco1)c1c(N)n(Cc2ccccc2)c(=O)[nH]c1=O,0,0,0,0,0,0
O=C(c1ccc(CN2CCc3ccccc3C2)cc1)N1CCCCC1,0,0,0,?,0,0
O=C(O)c1ccc(N=Cc2c(O)ccc3ccccc23)cc1,0,0,0,0,?,?
Cc1cc(C)cc(NC(=O)CSc2nc(-c3ccccc3)c3cc(F)ccc3n2)c1,-,18µM,-,18µM,-,-
CCOc1c(Br)cc(C(N)=O)cc1OC,0,0,0,0,0,0
CCCc1c(C(=O)N/N=C/c2ccc3c(c2)OCO3)nnn1-c1nonc1N,0,0,0,0,0,0
CC(C)Nc1nc2ccccc2c(=O)[nH]1,0,16µM,0,?,0,0
Cc1ccc(S(=O)(=O)c2nc(S(=O)(=O)c3ccc(C)cc3)c(NC(C)C)s2)cc1,0,16µM,0,?,-,-
CCOC(=O)N1CCC(NC(=O)c2ccc3c(c2)N(C)C(=O)/C(=C/c2cccc(OC)c2)S3)CC1,0,18µM,0,18µM,0,0
CCCCNc1c2c3c(cccc3n(C)c1=O)C(=O)c1ccccc1-2,?,?,?,18.4µM,?,?
O=c1c(F)cn(C2CCCO2)c(=O)n1Cc1ccc(Cl)cc1 (stereo not given),0,?,0,0,0,0
SMILES,KB-3-1 cytotox,DT40 TDP1 CPT,KB-V1 cytotox,DT40 TDP1 no CPT,HT1080-NT tox,HT1080 IDH1KD tx
CCCCN(C(=O)CSc1ncnc2sccc12)c1c(N)n(Cc2ccccc2)c(=O)[nH]c1=O,0,0,0,0,0,0
c1ccc2c(c1)Cc1cc3ccccc3nc1-2,0,?,0,20.6µM,0,?
CCOc1ccc(N(CC(=O)N/N=C/c2cc([N+](=O)[O-])ccc2Cl)S(C)(=O)=O)cc1,0,?,0,23.1µM,0,0
O=C(NCC(c1cccnc1)N1CCN(c2ccc(F)cc2)CC1)c1cccc(Cl)c1 (stereo not given),0,16.4µM,0,10.3µM,0,0
CC1CCCC(NC(=O)CN2CCN(S(=O)(=O)c3ccc(Br)s3)CC2)C1C (stereo not given),0,?,?,18µM,0,0
CCN1C[C@@H]2[C@@H]3C(=O)N(C)C(=O)[C@@H]3[C@](Cc3ccccc3)(C(=O)OC)N2C1=NC1CCCCC1,0,?,0,20.6µM,0,0
COc1ccccc1CNC(=O)[C@H](CCSC)NC(=O)[C@@H]1Cc2ccccc2CN1,?,0,0,0,0,0
Cc1ccc(C)c(NC(=O)c2nnn(CC(=O)Nc3cccc(C)c3C)c2N)c1,-,0,-,0,-,-
CC(C)c1ccc(NC(=O)C2Cc3c(-c4cccc(C(N)=O)c4)ccnc3O2)cc1 (stereo not given),0,16µM,0,?,0,0
Cc1c(C(=O)N2CCN(Cc3ccccc3)CC2)sc2ncnc(N3CCOCC3)c12,0,?,18µM,0,0,0
Cc1cccc(NC(=O)Cn2cc(C=O)c3ccccc32)c1,0,?,0,?,0,0
Cn1cc(C(c2ccccc2OCC(=O)O)c2cn(C)c3ccccc23)c2ccccc21,0,12µM,0,16µM,0,0
CC(C)(C)NC(=O)CSc1ncnc2c1nnn2Cc1ccccc1Cl,0,?,0,?,?,?
Cc1ccc(NC(=O)CSc2nnc(-c3cnccn3)n2-c2ccccc2)cc1,0,0,0,0,0,0
Cc1ccc(Cc2c(-c3ccco3)nc3c4ccccc4ccn23)cc1,0,18.4µM,?,14.6µM,23.1µM,20.6µM
CCCC(=O)Nc1cc(C(=O)O)ccc1Sc1ccccc1,0,0,?,0,0,0
CC(C)(C)C(=O)/C(=C/c1ccncc1)n1cncn1,6.51µM,3.26µM,?,1.64µM,7.31µM,7.31µM
COc1cc(NC(=O)c2ccccc2)c(OC)cc1NC(=O)CN1CCOCC1,0,0,0,?,0,0
COc1ccc(-n2ncc3c(N4CCN(c5cccc(C)c5)C(C)C4)ncnc32)cc1 (stereo not given),20.6µM,2.91µM,?,10.3µM,-,-
Cc1ccc(S(=O)(=O)N2CCC(=O)N([C@H](COCc3cccc(C(F)(F)F)c3)C(C)C)CC2)cc1,0,?,?,16.4µM,0,0
COc1ccc(NC(=O)CNc2ccc(OC)c(S(=O)(=O)N3CCOCC3)c2)cc1,0,0,0,0,0,0
COc1ccc(C(=O)C(OC(=O)c2ccc(C)c(NC(C)=O)c2)c2ccccc2)cc1 (stereo not given),0,?,0,?,0,0
